AHR act – activates the human aryl hydrocarbon receptor. P35869. AHR-responsive luciferase reporter cells, luminescence. activation, % at 5 µM. 2.5% of 320,000 active; in the data active means activation above about 47%;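 further: 0% = vehicle wells and 100% = reference agonist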
GAA850 FXN act – frataxin GAA850 promoter activation; HEK293 lucGAA850 FXN promoter luciferase reporter, 24 h; percent of 10 µM SAHA response; AID 540364; 0.56% of 360,000 active; activation, % at 6 µM;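 active means activation above the average of all compounds screened plus 3 SD, cutoff fixed separately per campaign, cut at about 7.5% in these data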;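 further: 0% = DMSO wells and 100% = 10 µM SAHA wells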
HSF1 inh – HSF1 inhibition | NIH3T3-HGL HSE-luciferase, MG132-induced, luminescence 8 h; active compounds read low | activity change, negative = inhibition, % at 7.5 µM (by protocol) | 0.77% of 300,000 active;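 active means more than half of replicate wells show activity change below -50%, luminescence cut by over half; inconclusive means some wells, but at most half, below -50%; inactive means no replicate well below -50%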;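 further: luciferase reports HSF-1 transcriptional activity via heat shock element; 0% = median of DMSO wells and -100% = zero luminescence signal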
HSP90 inh – inhibitors of HSP90 luciferase refolding in rabbit reticulocyte lysate | luciferase refolding luminescence, 3 h | inhibition, % at 5.6 µM | 0.91% of 290,000 active;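 active means inhibition above the screen-wide mean plus 3 SD, computed separately per campaign, cut at about 16% in these data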;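 further: 0% = DMSO wells and 100% = 60 µM geldanamycin wells; inhibitors lower the luminescence because luciferase stays unfolded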
NR0B1 inh – NR0B1 (DAX1) inhibition; HEK293 Gal4-DAX1 luciferase reporter, luminescence; inhibition, % at 6.75 µM; 0.99% of 340,000 active;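 active means inhibition above the mean over all tested compounds plus 3 SD, cut at about 4.2% in these data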;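 further: 0% = DAX1-transfected cells with DMSO and 100% = empty-vector control cells with DMSO; inhibition shows as a rise in luminescence from relieved DAX1 repression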
Target sequence (P51843 207-470 limits assumed): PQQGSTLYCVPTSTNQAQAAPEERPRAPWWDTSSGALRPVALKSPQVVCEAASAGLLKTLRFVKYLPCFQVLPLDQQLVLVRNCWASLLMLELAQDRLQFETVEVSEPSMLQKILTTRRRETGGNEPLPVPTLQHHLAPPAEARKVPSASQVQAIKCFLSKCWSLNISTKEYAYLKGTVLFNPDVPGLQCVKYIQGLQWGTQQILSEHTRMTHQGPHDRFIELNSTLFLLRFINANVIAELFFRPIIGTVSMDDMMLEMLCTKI
HSF1 activator – increases HSF-1 driven luciferase reporter signal; activation, % at 9 µM; AID 504408; NIH3T3-HGL HSF-1 luciferase reporter, MG132, 8 h; 100% = twice DMSO control signal; 1.7% of 300,000 active;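 active means mean replicate activation of at least 50% with a set share of replicates each reaching 50%; inconclusive means only one of those two conditions met; inactive means mean below 50% and too few replicates reaching it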;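 further: 0% = median of the neutral control wells and 100% = twice that signal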
HSP90 inh confirm – HSP90 inhibition, confirmation assay; shares compounds with HSP90 inh; rabbit reticulocyte lysate, luciferase refolding luminescence, 3 h; inhibition, % at 5.9 µM; 64% of 2,300 active; in the data active means inhibition above about 18%;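 further: 0% = vehicle wells and 100% = reference inhibitor wells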
luciferase ctr – firefly luciferase inhibition, HSP90 counter-screen; shares compounds with HSP90 inh; purified native firefly luciferase, luminescence; inhibition, % at 5.9 µM; 48% of 2,300 active;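 active means inhibition above the mean inhibition of all tested sample wells plus 3 SD, cut at about 10% in these data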;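 further: 0% = DMSO with luciferase and 100% = wells lacking luciferase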
Starred values were filed as active, the others as inactive. Compounds with a hit are over-represented: about 5.9% of the library has one in this group of screens.

For O=C(CN1C(=O)c2ccccc2S1(=O)=O)c1ccc2c(c1)OCCO2 the results were AHR act -12, GAA850 FXN act -13, HSF1 inh -78*, HSP90 inh 57*, NR0B1 inh -10, HSF1 activator -81, HSP90 inh confirm 68* and luciferase ctr -8.
Screening O=C(CSc1n[nH]c(-c2ccccn2)n1)Nc1ccccc1F returned AHR act -1, GAA850 FXN act 2, HSF1 inh -6, HSP90 inh -1, NR0B1 inh 0 and HSF1 activator 7.
Screening O=C(O)CC[C@@H](C(=O)O)N1C(=O)c2ccccc2C1=O returned AHR act 7, GAA850 FXN act -2, HSF1 inh -23, NR0B1 inh -1 and HSF1 activator -33.
`COc1ccc(C(=O)Nc2ccc3ccccc3n2)c(OC)c1OC` gave AHR act 3, GAA850 FXN act -5, HSF1 inh -29, HSP90 inh 41*, NR0B1 inh -6, HSF1 activator -45, HSP90 inh confirm 68* and luciferase ctr 65*.
`CN(C)c1ccc(C(=S)NCc2ccco2)cc1` gave AHR act 12, GAA850 FXN act 5, HSF1 inh -2, HSP90 inh 57*, NR0B1 inh -2, HSF1 activator -7, HSP90 inh confirm 65* and luciferase ctr 38*.
CC(=O)OCC(=O)C1CCC2C3CCC4=CC(=O)C=CC4(C)C3CCC12C (stereo not given) was read as GAA850 FXN act 5 and NR0B1 inh 0.
O=C(O)c1cccc(Nc2ccnc(Nc3cccc(C(=O)O)c3)n2)c1 was read as AHR act -3, GAA850 FXN act 2, HSF1 inh -55*, HSP90 inh 37*, NR0B1 inh -4, HSF1 activator -60, HSP90 inh confirm 40* and luciferase ctr 58*.
Screening Cc1ccc(OCc2nnc(N)s2)cc1C returned AHR act 10, GAA850 FXN act 3, HSF1 inh 0, HSP90 inh -3 and HSF1 activator 3.
Screening CNc1nnc(-c2ccc(N(C)C)cc2)s1 returned AHR act -6, GAA850 FXN act -1, HSP90 inh 20*, NR0B1 inh -2, HSP90 inh confirm 47* and luciferase ctr 37*.
`COc1cc(/C=C2\C(=O)N(CCC#N)N=C2C)c(Br)cc1OC(C)C` gave AHR act 1, GAA850 FXN act -1, HSF1 inh 3, HSP90 inh 18*, NR0B1 inh 0, HSF1 activator 9, HSP90 inh confirm 2 and luciferase ctr 4.
CC(C)c1ccc(C(=O)N2CCCC(c3cc(C(=O)Nc4ccccc4Cl)no3)C2)cc1 (stereo not given) was read as GAA850 FXN act 0.
Screening OCc1cccc(-c2csc(C(O)c3ccccc3)n2)c1 (stereo not given) returned GAA850 FXN act 0.
Screening CCCS(=O)(=O)NC(=O)C1(C)CCN1C(=O)Cc1ccc(Cl)cc1Cl (stereo not given) returned GAA850 FXN act 0.
Cc1ccccc1Nc1nc(-c2sc(NC(=O)c3ccc([N+](=O)[O-])cc3)nc2C)cs1 was read as AHR act 10, HSF1 inh -2, HSP90 inh 79*, HSF1 activator 2, HSP90 inh confirm 53* and luciferase ctr -4.
`O=C(COC(=O)c1cccnc1)c1ccc(Cl)c(Cl)c1` gave AHR act -2, GAA850 FXN act 1, HSF1 inh -7, HSP90 inh 2, NR0B1 inh -1 and HSF1 activator 6.
For CC(C)C(=O)Nc1nc2c(ncn2C2CC(O)C(CO)O2)c(=O)[nH]1 (stereo not given) the results were AHR act -2, GAA850 FXN act 0, HSF1 inh -5, HSP90 inh 34*, NR0B1 inh 2, HSF1 activator -8, HSP90 inh confirm 4 and luciferase ctr -1.
CC(C)(C)c1ccc(C(=O)NCC(=O)OCCN2C(=O)c3ccccc3C2=O)cc1 was read as AHR act 7, GAA850 FXN act 1, HSF1 inh 2, NR0B1 inh 0 and HSF1 activator 12.
Screening COc1ccc(N2C(=O)c3ccccc3NC23CCCC3)cc1 returned AHR act -4, GAA850 FXN act 4, HSF1 inh 29, HSP90 inh 19*, NR0B1 inh 0, HSF1 activator 45, HSP90 inh confirm 2 and luciferase ctr -6.
COCCNC(=S)NNc1cccc(C(=O)O)c1 was read as AHR act 2, GAA850 FXN act 3, HSF1 inh -4, HSP90 inh 18*, NR0B1 inh -1, HSF1 activator -2, HSP90 inh confirm 9 and luciferase ctr 7.
Screening CCOC(=O)C(/C(C)=N/NC(=O)C1CC1c1ccccc1)C(C)C (stereo not given) returned AHR act 2, GAA850 FXN act 2, HSF1 inh 10, HSP90 inh -7, NR0B1 inh 1 and HSF1 activator 17.
Screening Cc1nnsc1-c1c(C(=O)N2CCOCC2)c(C)nn1-c1ccccc1 returned AHR act 0, GAA850 FXN act -1, HSF1 inh -1, HSP90 inh 5, NR0B1 inh 0 and HSF1 activator -3.
`Cc1cc(OCC(=O)Nc2ccncc2)ccc1[N+](=O)[O-]` gave AHR act 6, GAA850 FXN act -1, HSF1 inh -2, HSP90 inh -3, NR0B1 inh -1 and HSF1 activator -8.
Screening O=C(CNC(=O)N1CC(=O)Nc2ccccc21)Nc1nccs1 returned AHR act 18, GAA850 FXN act 1, HSF1 inh -4, HSP90 inh -6, NR0B1 inh 1 and HSF1 activator -20.
C(=C\c1ccc2ccccc2n1)/c1ccccc1 was read as AHR act 41, GAA850 FXN act -2, HSF1 inh -30, HSP90 inh 35*, NR0B1 inh -2, HSF1 activator -12, HSP90 inh confirm 83* and luciferase ctr 77*.
COc1ccc(NC(=O)CN2CCCC2c2cccs2)cc1S(=O)(=O)N1CCCCC1 (stereo not given) was read as AHR act 0, GAA850 FXN act -1 and NR0B1 inh -1.
`O=C1NC2(CCc3ccccc3C2)C(=O)N1CCOc1cccc(Cl)c1` (stereo not given) gave AHR act 7, GAA850 FXN act 1, HSF1 inh -1, HSP90 inh 6, NR0B1 inh -1 and HSF1 activator -3.
